Many of the other results were omitted from the sample, so hits are more common in it than they were.
PD-1 reversal – reversal of PD-1 mediated T-cell inhibition; primary human CD4 T cells, PD-L1 beads, CellTiter-Glo 96 h; activation, % (test concentration not listed); 29,000 tested, under 10 active; AID 2316; call rule not given here;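 note: 0% = median vehicle wells and 100% = positive control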
STK33 kin inh – inhibitors of human STK33 kinase; ADP-Glo luminescence, MBP substrate; inhibition, % at 12.5 µM; 0.44% of 27,000 active; AID 2322; in the data active = inhibition above about 20%; inconclusive = no clear call, values can overlap the other calls
Target sequence (Q9BYT3 whole entry, looked up): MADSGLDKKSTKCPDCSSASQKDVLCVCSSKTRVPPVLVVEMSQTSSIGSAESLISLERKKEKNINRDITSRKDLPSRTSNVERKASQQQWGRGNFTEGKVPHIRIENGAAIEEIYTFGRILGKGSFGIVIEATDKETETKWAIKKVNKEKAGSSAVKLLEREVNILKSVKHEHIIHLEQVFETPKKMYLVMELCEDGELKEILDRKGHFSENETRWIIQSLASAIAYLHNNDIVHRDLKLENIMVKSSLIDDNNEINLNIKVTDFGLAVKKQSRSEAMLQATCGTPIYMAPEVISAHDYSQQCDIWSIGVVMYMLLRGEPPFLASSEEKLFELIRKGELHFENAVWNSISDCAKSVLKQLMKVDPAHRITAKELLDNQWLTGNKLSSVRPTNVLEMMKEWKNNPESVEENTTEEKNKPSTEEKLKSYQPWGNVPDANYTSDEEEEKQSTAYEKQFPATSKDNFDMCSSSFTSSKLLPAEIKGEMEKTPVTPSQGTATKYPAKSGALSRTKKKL
NOMO-1 viab – STK33 inhibitor candidate reducing NOMO-1 cell viability | 7.5% of 37,000 active | AID 2330 | inhibition, % (no concentration beside the values) | NOMO-1 AML viability, CellTiter-Glo luminescence, 72 h; in the data active = inhibition above about 80%; inconclusive = no clear call, values can overlap the other calls
* marks the source's active call; other numbers are inactive results; ! = not active in a repeat.

Screening Cc1ccc2c(c1)c1c(n2CCc2ccncc2)CCN(C)C1 returned PD-1 reversal -1 and NOMO-1 viab 70.
CC(C)c1nc(/N=C/N(C)C)nc(=O)n1C was read as PD-1 reversal 1 and NOMO-1 viab 12.
For O=C(c1ccccc1)c1cc[n+](Cc2ccccn2)cc1 the results were PD-1 reversal 0 and NOMO-1 viab 63.
Screening COc1cc(C(=O)N=C2C(C)=CC(=O)C=C2C)cc(OC)c1OC returned PD-1 reversal -6 and NOMO-1 viab 135*.
`COc1cc(NC(=O)Cn2nc(C(F)(F)F)c(Cl)c2C)cc([N+](=O)[O-])c1` gave PD-1 reversal -6, STK33 kin inh -3 and NOMO-1 viab 114*.
Brc1c(Br)c(Br)c2n[nH]nc2c1Br was read as PD-1 reversal 4, STK33 kin inh 20* and NOMO-1 viab 32.
Screening Cc1ccc(S(=O)(=O)Nc2ccc3c(c2)C(=O)N([C@H](C)CO)C[C@H](C)[C@H](CN(C)C(=O)Nc2ccc(C(F)(F)F)cc2)O3)cc1 returned PD-1 reversal -2, STK33 kin inh 0 and NOMO-1 viab 40.
Screening C[C@@H]1CN([C@@H](C)CO)C(=O)Cc2cc(NC(=O)Nc3ccc(F)cc3)ccc2O[C@@H]1CN(C)Cc1ccc(Cl)c(Cl)c1 returned PD-1 reversal -3, STK33 kin inh 1 and NOMO-1 viab 103*.
`COc1ccc([N+](=O)[O-])cc1NC(=O)CN(c1ccc(F)c(Cl)c1)S(C)(=O)=O` gave PD-1 reversal 1, STK33 kin inh -2 and NOMO-1 viab 30.
For C[C@@H]1CCCCO[C@@H](CN(C)S(=O)(=O)c2cccs2)[C@@H](C)CN([C@H](C)CO)C(=O)c2cc(NC(=O)Nc3ccc(C(F)(F)F)cc3)ccc2O1 the results were STK33 kin inh 3 and NOMO-1 viab 40.
Screening C[C@@H]1CCCCO[C@@H](CN(C)Cc2ccc(C(=O)Nc3ccccc3N)cc2)[C@@H](C)CN([C@H](C)CO)C(=O)c2cc(NC(=O)C3CCCCC3)ccc2O1 returned PD-1 reversal 2 and NOMO-1 viab 123*.
`N#CC1=C(N)C(C#N)=c2s/c(=C/c3cccc(F)c3)c(=O)n2C1c1cccc(F)c1` (stereo not given) gave PD-1 reversal 1, STK33 kin inh 12 and NOMO-1 viab 116*.
COC(=O)c1ccccc1NC(=O)c1cccc(NC(=O)CSc2ccccc2)c1C was read as STK33 kin inh -2 and NOMO-1 viab 15.
For CC(C(=O)Nc1cccc(Br)c1)N(c1ccc(Cl)cc1)S(C)(=O)=O (stereo not given) the results were STK33 kin inh -3 and NOMO-1 viab 44.
N#Cc1cc(C#N)c(SCC(=O)NCc2ccco2)nc1N was read as PD-1 reversal 0 and NOMO-1 viab inconclusive.
`COC(=O)c1ccccc1NC(=O)Cn1cnc2sc(C)c(C)c2c1=O` gave PD-1 reversal 0, STK33 kin inh -3 and NOMO-1 viab 6.
`C[C@H]1CN([C@@H](C)CO)C(=O)Cc2cc(NC(=O)c3ccncc3)ccc2O[C@@H]1CN(C)Cc1ccc(C(=O)Nc2ccccc2N)cc1` gave PD-1 reversal 0 and NOMO-1 viab 32.
CC1=CC2OC3[C@H](O)C[C@](C)([C@@]2(CO)CC1=O)[C@]31CO1 (stereo not given in full) was read as PD-1 reversal -2, STK33 kin inh -2 and NOMO-1 viab 119*.
`C[C@H]1CN([C@@H](C)CO)C(=O)c2cccc(NC(=O)Nc3ccc4c(c3)OCO4)c2O[C@@H]1CN(C)C(=O)Nc1ccc2c(c1)OCO2` gave PD-1 reversal -1 and NOMO-1 viab 41.
Screening Cc1ccc(OCC(=O)Nc2ccccc2-c2nc3ccccc3s2)cc1C returned PD-1 reversal 0, STK33 kin inh -2 and NOMO-1 viab 23.
Cc1cccc(NC(=O)CSc2nc(N)c(C#N)c(-c3ccc(F)cc3)c2C#N)c1 was read as STK33 kin inh 1 and NOMO-1 viab inconclusive.
For Cc1noc(C)c1S(=O)(=O)Nc1ccc2c(c1)CC(=O)N([C@H](C)CO)C[C@@H](C)[C@H](CN(C)Cc1ccc(Cl)c(Cl)c1)O2 the results were PD-1 reversal -2, STK33 kin inh 3 and NOMO-1 viab 97*.
O=C(CC1NC2CCCCC2NC1=O)Nc1ccc(Cl)c(Cl)c1 (stereo not given) was read as PD-1 reversal -1, STK33 kin inh 1 and NOMO-1 viab -1.
For C[C@@H]1CN([C@@H](C)CO)C(=O)c2cccc(NC(=O)Nc3ccc(F)cc3)c2O[C@H]1CN(C)Cc1ccc2c(c1)OCO2 the results were PD-1 reversal -7 and NOMO-1 viab 113*.
For Cc1cc(Br)cc2c1N(C)C(=O)/C2=C1\SC(=Nc2ccc(F)cc2)NC1=O the results were PD-1 reversal 1 and NOMO-1 viab 10.
`COc1ccc(NC(=O)CCCSc2nc(N)c3c(C)c(C)sc3n2)cc1` gave STK33 kin inh -2 and NOMO-1 viab 9.
Cc1ccc(S(=O)(=O)N(C)C[C@@H]2Oc3ccc(NC(=O)Nc4ccc(F)cc4)cc3CC(=O)N([C@@H](C)CO)C[C@@H]2C)cc1 was read as PD-1 reversal -2, STK33 kin inh 2 and NOMO-1 viab 104*.
`C[C@H](CO)N1C[C@H](C)[C@@H](CN(C)Cc2ccc(-c3ccccc3)cc2)Oc2c(NC(=O)c3ccc(-c4nccs4)cc3)cccc2C1=O` gave PD-1 reversal -4 and NOMO-1 viab 87*.
Screening C[C@@H]1CN([C@H](C)CO)C(=O)c2cccc(NC(=O)Nc3ccc4c(c3)OCO4)c2O[C@H]1CN(C)Cc1ccccc1 returned PD-1 reversal -3 and NOMO-1 viab 97*.
COc1ccc2c(c1)cc(C)c1nnc(SCC(=O)Nc3cccc(C(C)=O)c3)n12 was read as PD-1 reversal -1, STK33 kin inh 2 and NOMO-1 viab 13.
CCOC(=O)c1c(-c2ccccc2)csc1NC(=O)c1cccc(OC(C)=O)c1 was read as STK33 kin inh 4 and NOMO-1 viab -7.
`COc1cc(OC)c(NC(=O)CSc2nnc(C)s2)cc1Cl` gave PD-1 reversal -1, STK33 kin inh -1 and NOMO-1 viab 9.
`Cc1ccc(S(=O)(=O)Nc2ccc3c(c2)CC(=O)N([C@H](C)CO)C[C@@H](C)[C@@H](CN(C)Cc2ccc(C(F)(F)F)cc2)O3)cc1` gave PD-1 reversal -2, STK33 kin inh 0 and NOMO-1 viab 114*.
`COc1ccc(-n2c(=S)[nH]c3cc(C(=O)NC4CCCC(C)C4C)ccc3c2=O)c(OC)c1` (stereo not given) gave PD-1 reversal 0 and NOMO-1 viab 87*.
Screening C[C@@H]1CN([C@@H](C)CO)C(=O)Cc2cc(NS(=O)(=O)c3cccs3)ccc2O[C@@H]1CN(C)Cc1ccc(Oc2ccccc2)cc1 returned PD-1 reversal -3 and NOMO-1 viab 97*.
For C=CC1(C)OCO/C1=C\C[N+](C)(C)C (stereo not given) the results were PD-1 reversal 2 and NOMO-1 viab -4.
For Cc1cccc(C=Nc2c(C)n(C)n(-c3ccccc3)c2=O)c1 the results were PD-1 reversal 3, STK33 kin inh -2 and NOMO-1 viab -1.
For Cc1ccc(S(=O)(=O)N(C)C[C@H]2Oc3ccc(NC(=O)CCC(F)(F)F)cc3CC(=O)N([C@@H](C)CO)C[C@H]2C)cc1 the results were PD-1 reversal -1, STK33 kin inh -3 and NOMO-1 viab 2.
`CCCC(=O)Nc1nc2c(ncn2C2O[C@H]3COP(=O)(O)O[C@@H]3[C@@H]2OC(=O)CCC)c(=O)[nH]1` (stereo not given in full) gave PD-1 reversal 2, STK33 kin inh 1 and NOMO-1 viab 5.

Assay outcomes from PubChem BioAssay.
